Source: PubChem BioAssay (Sanford-Burnham Center for Chemical Genomics)
An excerpt weighted towards active compounds, which were near 4% of everything screened.
TWEAK-Fn14 inh = inhibitors of TWEAK-Fn14 signaling, primary screen, luciferase reporter cells, uHTS | inhibition, % at 10 µM | AID 1159606, 2016 | actives 2% (n = 360,000) | TWEAK-stimulated Fn14 reporter cells, luciferase luminescence, 8 h; in the data active = inhibition above about 50%
KKLEB tox = cytotoxicity in KKLEB CF airway cells, primary screen, cytotoxicity control for CF NF-kB inhibitor project, cell-based, uHTS, fluorescence assay plates; activity change (cytotoxicity), % at 5 µM; AID 602141, 2011; KKLEB CF airway cells viability, ATPlite luminescence, overnight; stronger effect = lower value; cells stimulated with P. aeruginosa culture filtrate; actives 0.36% (n = 360,000);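 active = corrected activity change at or below -50% at 5 µM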
HIF-2a block = HIF-2a reporter inhibitors, primary screen, luminescence, 786-0 RCC cells | 786-0 RCC cells HIF-2a reporter, luciferase luminescence, overnight | inhibition, % at 18.8 µM | actives 0.72% (n = 360,000);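 active = inhibition of the luminescence signal of 40% or more relative to plate controls, in a single-dose primary screen at 18.75 µM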
CF NFkB block = inhibitors of PAF-induced NF-kB signaling, primary screen, cell-based, GFP fluorescence, uHTS. KKLEB NF-kB-GFP reporter, GFP fluorescence overnight. inhibition, % at 5 µM. actives 0.86% (n = 360,000);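 active = at least 50% inhibition at 5 µM, scaled per plate between neutral and stimulator controls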;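 also: PAF is a Pseudomonas aeruginosa culture filtrate used as stimulus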
TROY NFkB inh = inhibitors of TROY-driven NF-kB signaling, primary screen, Q293 LMP1-TROYcd cells, NF-kB luciferase, uHTS. AID 1347056, 2019. actives 0.98% (n = 360,000). inhibition, % at 10 µM. Q293 LMP1-TROYcd NF-kB luciferase reporter, 4 h;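 active = compounds whose plate-normalised and pattern-corrected inhibition of the luciferase reporter signal at the single screening dose is 50% or more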
Peg3 promoter = Peg3 promoter-driven luciferase inhibitors, primary screen, cell-based, HeLa, luciferase luminescence | inhibition, % at 20 µM | AID 588405, 2011 | HeLa PEG-Prom luciferase reporter, overnight | actives 1.7% (n = 360,000);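 active = inhibition of at least 50% at 20 µM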
Hits are given with their value; . = inactive; / = no result shown; ! = a repeat was not active.

SMILES	TWEAK-Fn14 inh	KKLEB tox	HIF-2a block	CF NFkB block	TROY NFkB inh	Peg3 promoter
CCN(c1ccccc1)S(=O)(=O)c1cc(C(=O)Nc2ccc(F)c(F)c2)ccc1F	80.4	.	.	.	63.3	.
CCCCCCCCCCCCCCCC[n+]1cccc(C(=O)N(CC)CC)c1	.	-93!	46	91!	57!	105
O=C(O)C1Sc2[nH]c(=O)sc2C2c3ccc(O)cc3OC(=O)C12 (configuration not stated)	.	.	.	.	.	.
Cc1cc([N+](=O)[O-])ccc1NC(=O)c1ccco1	.	.	.	.	.	.
Cc1nn(-c2ccccc2)c(C)c1/C=N/NC(=O)c1cc(-c2ccc(Br)s2)[nH]n1	69	.	.	.	.	.
C=CCN(C/C(=N\O)c1sc(C(=O)OCC)nc1C)c1cccc(Br)c1	.	.	.	.	.	.
CC(=O)OCCCNc1cc(SCc2ccco2)c2nonc2c1[N+](=O)[O-]	.	.	.	.	.	.
O=C(CCc1ccccc1)NC(NC(=S)Nc1cccc(Cl)c1)C(Cl)(Cl)Cl (configuration not stated)	.	.	.	.	.	.
Nc1nc(CSC(=S)N2CCN(c3ccccc3)CC2)nc(Nc2ccc(F)cc2)n1	50.0	.	.	.	.	.
CCOc1cccc(-c2c(C(=O)N/N=C(\C)c3ccncc3)nnn2-c2nonc2N)c1	.	.	.	.	.	.
COc1cccc2sc3cc(C#CC4(O)CCCCC4)ccc3c(=O)c12	.	.	.	.	.	89
Cc1ccc2nc(-c3ccc(NC(=O)CN(c4ccccc4C)S(C)(=O)=O)cc3)sc2c1	53.3	.	.	.	.	.
O=C(O)c1ccc(-c2noc(-c3cccc(Cl)c3)n2)cc1	.	.	.	.	.	.
COc1ccc(C(=O)CC(=O)C(=O)Nc2ccc(C)cc2Cl)cc1	51.6	.	.	.	.	.
COc1ccc(CCNc2ncnc3c2oc2ccccc23)cc1OC	91	.	.	.	57	.
Cc1ccc(NC(=O)c2ncn(CC(=O)NCc3nc4ccccc4[nH]3)n2)cc1C	.	.	.	.	.	.
CC(NC(=O)COC(=O)Cc1ccc(Cl)cc1)c1ccccc1 (configuration not stated)	.	.	.	.	.	.
COc1ccc(N2CC(C(=O)Nc3ccc4c(c3)OCCO4)CC2=O)cc1 (configuration not stated)	.	.	.	.	.	.
CCC(=O)c1ccc(OCC(=O)Nc2cccc(S(=O)(=O)N3CCCCCC3)c2)cc1	54	.	.	.	.	.
CSCCC(NC(=O)c1ccc(Cl)cc1Cl)C(=O)OC1CCCCC1=O (configuration not stated)	.	.	.	.	.	.
CC1CCCC(C(=O)O)N1C(=O)CCSC(=O)c1ccccc1 (configuration not stated)	.	.	.	.	.	.
Nc1nonc1-n1nnc(C(=O)N/N=C/c2ccc(Cl)cc2Cl)c1CN1CCCCC1	.	.	.	.	.	.
COc1ccc(-c2cc3c(nn2)-c2ccccc2C3=O)cc1	92	-50	.	.	59	80
Cc1ccc(NC(=O)CN(C)C(=O)Cc2ccc(Cl)c(Cl)c2)cc1	.	.	.	.	.	.
COc1cccc(/C=C/C(=O)c2ccc3c(c2)OCO3)c1OC	.	.	.	.	.	.
SMILES	TWEAK-Fn14 inh	KKLEB tox	HIF-2a block	CF NFkB block	TROY NFkB inh	Peg3 promoter
CC(C)[C@H]1CN=C2N(C[C@H](C)NC(=O)CCC3CCCCC3)[C@H](Cc3ccc(O)cc3)CN21	.	.	.	.	.	.
COc1ccc(-c2cc3nc(NCCCN(C)C)n(C)c(=O)c3s2)cc1OC	.	.	.	.	.	.
CCc1ccc(OCC(=O)Nc2cc(S(=O)(=O)CC)ccc2O)cc1	.	.	.	.	.	.
COc1cc(C(=O)Nc2cccc(C)n2)ccc1OCC(=O)N1CCOCC1	.	.	.	.	.	.
CC[C@H](C)[C@@H]1OC(=O)[C@@H](C)[C@@H](CC)NC(=O)[C@H](C)N(C)C(=O)C(C)(C)C(=O)C(C)NC(=O)[C@H](Cc2ccccc2)N(C)C(=O)[C@H](C(C)C)N(C)C(=O)CNC(=O)[C@H](CC(C)C)N(C)C(=O)CNC1=O (some centres not stated)	.	-97	.	91	.	87
CCOc1ccc(CNC(=O)C2CCCN(S(C)(=O)=O)C2)cc1OC (configuration not stated)	92	.	.	.	.	.
O=C(Nc1ccccc1)c1cc2ccccc2o1	.	.	.	.	.	.
CC(=O)[C@@]1(O)CC[C@H]2[C@@H]3C[C@H](C)C4=CC(=O)C=C[C@]4(C)[C@@]3(F)[C@@H](O)C[C@@]21C	.	.	.	72	.	.
CSc1nc2ccc(N3C(=O)C4CCCCC4C3=O)cc2s1 (configuration not stated)	106.7	.	.	.	.	.
Cc1nn(C2CCS(=O)(=O)C2)c(Cl)c1/C=C/C(=O)OCC(=O)c1cc(C)n(-c2ccc(F)cc2)c1C (configuration not stated)	59	.	.	.	.	.
O=C(N/N=C/c1cccc([N+](=O)[O-])c1)c1cc(-c2ccc3c4c(cccc24)CC3)n[nH]1	.	.	.	.	.	.
CC(=O)c1c(C)[nH]c(C(=O)OCC(=O)Nc2ccc(Cl)cc2[N+](=O)[O-])c1C	64	.	.	.	.	.
COc1cccc2sc(N(CCCN(C)C)C(=O)c3ccc(S(=O)(=O)N4CCCc5ccccc54)cc3)nc12	.	.	.	.	.	53.6
CCc1nnc(NC(=O)c2ccc(OCc3c(C)noc3C)c(OC)c2)s1	.	.	.	.	.	.
CC1CCCN(CCCNC(=O)c2cc3c(s2)-c2ccccc2OC3)C1 (configuration not stated)	.	.	.	.	.	75
